Laboratory results as given in ChEMBL document CHEMBL3988442, “University of Dundee, Small-Polar-MMV Screening Library” (2021).
About 960 (1.5%) of roughly 66,000 compounds showed an effect of 50% or more. For the sample, strong results were picked, then their nearest neighbours and some compounds at random.

Test system: Trypanosoma brucei
Experiment: Trypanosoma brucei 72 hour study
Type: functional, organism-based
Set-up: scale not given: in the data most compounds retested in dose-response had high values

SMILES	Percent Effect (30.3 µM, […]) [%]	Percent Effect (30 µM, 30.03 µM) [%]
Cc1ccoc1C(=O)N1C[C@H](OCc2cccnc2)[C@H]2OCCC[C@H]21.O=C(O)C(F)(F)F	–	55.38
CCCc1cc(=O)[nH]c(-n2nc(-c3cccs3)cc2N)n1	–	-29.48
NCC(c1ccc(Cl)cc1)N1CCc2sccc2C1 (stereo not drawn)	100.3	–
NCC1CN(C(=O)Cn2ncc(N3CCCCC3)cc2=O)CCO1 (stereo not drawn)	7.872	–
COc1ccc(F)c(-c2ncccc2C(=O)N2C[C@H]3CC[C@@H]2C3)c1	–	-6.323
CCn1nnc2c1C(COCC(=O)N(C)C)CN(Cc1ccco1)C2.O=C(O)C(F)(F)F (stereo not drawn)	-38.68	–
CCn1cc(NC(=O)C(C)n2ncc(Cl)c2C)c(C(=O)NC)n1 (stereo not drawn)	–	-19.95
COc1ccc(C)cc1NC(=O)Nc1cnc(N2CCOCC2)nc1	–	-0.7377
Cc1nc(CN2CC[C@H](OCC3CC3)[C@@H]2Cc2cccnc2)cs1.O=C(O)C(F)(F)F.O=C(O)C(F)(F)F	-53.44	–
CC(C)CNC(=O)[C@H]1CCS(=O)(=O)[C@@H]2CN(CC(C)C)C[C@H]12.O=C(O)C(F)(F)F	-19.44	–
CN(C)CCN1CCCC12CCN(Cc1nccn1C)CC2.O=C(O)C(F)(F)F.O=C(O)C(F)(F)F.O=C(O)C(F)(F)F	-91.45	–
CC(C)(C)c1nc(CC(=O)NC2CCN(C3CC3)C2)cs1 (stereo not drawn)	99.7	–
COc1ccc(CN2CCc3nnc(COCCN(C)C)n3CC2)cc1.O=C(O)C(F)(F)F.O=C(O)C(F)(F)F	-2.661	–
CCOc1ncccc1CNC(=O)Nc1ccc(N(C)C)nc1	-10.18	–
Cc1ccsc1C(=O)N1CCC2(CC(C(=O)N(C)C(C)C)=NO2)C1 (stereo not drawn)	–	-54.71
O=C(C1CCC1)N1CCC2(CCCN2CC2CC2)CC1.O=C(O)C(F)(F)F	-53.73	–
CNc1ncc(-c2ccc(NC(=O)[C@@H]3CCCCN3)cc2)cn1	7.595	–
CSc1nccc(N2CCC3(CCCN(CCc4ccccc4)C3)C2)n1 (stereo not drawn)	100.6	–
CNC(=O)[C@@H]1C[C@H]2CN(C(=O)c3ccco3)C[C@H]2N1C(C)C.O=C(O)C(F)(F)F	-12.88	–
COc1ncc(-c2cc(-c3ccn(C)c3)nc(N)c2C#N)cn1	–	-14.16
O=C(O)c1cc(-c2ccoc2)cc(S(=O)(=O)NC2CC2)c1	–	27.37
CCC(=O)NCC(c1ccc(SC)cc1)N1CCc2sccc2C1 (stereo not drawn)	-2.044	–
COc1cc(C(=O)NC(C)c2cccs2)cc2c1OCCO2 (stereo not drawn)	6.204	–
COc1cccc(Cn2c(C3CCNCC3)cc3cccnc32)c1.Cl	94.63	–
Cc1ccc(CN2CC3(CCN(C(=O)c4cscn4)C3)C2)o1.O=C(O)C(F)(F)F	–	-9.237
Cc1cc(CNC(=O)c2cc(NC(=O)C(C)C)ccc2Cl)no1	-13.13	–
CCCc1ccc(N2CCN(Cc3nc4ccccc4n3C)CC2)cc1	–	90.43
CCCNC(=O)c1nn(CC)cc1NC(=O)c1cn(C)nc1C	26.24	–
